KDM5B inh – Primary screen for KDM5B Histone Demethylases FDH-coupled qHTS; Lysine-specific demethylase 5B (Homo sapiens), Q9UGL1; KDM5B demethylase, FDH-coupled NADH fluorescence (FDH is formaldehyde dehydrogenase); Potency, µM (series often up to 57.7 µM), hits mostly inhibitors; hit rate 2.6% among 220,000; AID 1347165, 2019; active = well fitted inhibition curve with a large enough effect; also: nearly all actives have a fitted effect of over 70% in size
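Measured: NADH fluorescence change, 30 min, RT. System: KDM5BΔAP 200 nM final, H3K4me3 peptide, α-KG, Fe(II), ascorbate, NAD⁺ plus FDH, pH 7.5 HEPES. Compounds: titrated, 10 min pre-incubation with enzyme.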
A number is an active result. Many of the other results were omitted from the sample, so hits are more common in it than they were.

`O=C(c1cc(-c2ccc(O)cc2)n[nH]1)N1CCCC(CCc2ccc(F)cc2)C1` (stereo not drawn) gave KDM5B inh inactive.
`CCCc1noc(-c2ccn3c(CNC(=O)c4ccoc4)nnc3c2)n1` gave KDM5B inh inactive.
Cc1cc(CN2CCC3(CC2)CN(c2ncccn2)CC3CO)n(C)n1 (stereo not drawn) was read as KDM5B inh 32µM.
For COc1ccc(NC(=O)N2CCc3c(nc4cc(-c5ccccc5)[nH]n4c3=O)C2)c(C)c1 the results were KDM5B inh 20µM.
Screening O=C(CSc1nnc(-c2cccs2)n1C1CC1)N1CCN(c2ccc(F)cc2)CC1 returned KDM5B inh inactive.
Cc1cc(C(=O)N[C@H]2[C@H](O)[C@H](O)C[C@@H]2c2ccccc2)c(C(F)(F)F)o1 was read as KDM5B inh inactive.
For CC1=C[C@@H](CNC(=O)COc2ccccc2)[C@H](C(C)C)C[C@H]1Cc1nc2ccncc2[nH]1 the results were KDM5B inh inactive.
O=C(/C=C/c1cccs1)c1ccc2ccccc2c1 was read as KDM5B inh inactive.
`CCN(C1CCOCC1)C1CN(C(=O)C2CCCO2)C1` (stereo not drawn) gave KDM5B inh inactive.
N#CC1CCN(C(=O)c2nc(-c3cccnc3)c3cnccn23)CC1 was read as KDM5B inh inactive.
`Cc1ccc(-c2noc([C@@H]3Cc4nc[nH]c4CN3Cc3ccc(F)cc3)n2)cc1` gave KDM5B inh inactive.
For COC1C(=O)N(C2CCN(C(=O)c3ccccn3)CC2)C12CCOCC2 (stereo not drawn) the results were KDM5B inh inactive.
For O=C1NCc2ccccc2CC12CCCN2CC1CC=CCC1 (stereo not drawn) the results were KDM5B inh inactive.
Screening c1ccc(-c2ccccc2Nc2cnc3ccc(N4CCOCC4)nn23)cc1 returned KDM5B inh inactive.
For O=C(Cn1cnnn1)N1CCc2onc(-c3cccc4ccccc34)c2C1 the results were KDM5B inh 31.6µM.
For O=C(NC1CCCCC1)c1ccncc1 the results were KDM5B inh inactive.
CN(C)Cc1cccc(-c2cc3c(ccn3Cc3cccnc3)c(C3=CCOCC3)n2)c1 was read as KDM5B inh 39.8µM.
For O=C(CC1COCCN1)N1CCC2(CCC(=O)N(CCc3ccccc3)C2)CC1 (stereo not drawn) the results were KDM5B inh inactive.
Screening Cc1cc(Cl)ccc1OCC(=O)OCC(=O)Nc1ccccc1 returned KDM5B inh inactive.
Cn1cnc2c1c(=O)n(CC(=O)NCc1ccc(F)cc1)c(=O)n2C was read as KDM5B inh inactive.
For CN(C)CC1(O)CCC2(CCN(C(=O)CCc3nc(-c4ccccc4)no3)CC2)CC1 the results were KDM5B inh inactive.
For Cc1ccccc1CC(=O)NCc1nnc2ccc(-c3ccccc3)nn12 the results were KDM5B inh 32µM.
For CC(C)N(Cc1cnn(C)c1)S(=O)(=O)c1ccc(Cl)cc1 the results were KDM5B inh inactive.
Screening O=C(c1cc2ccccc2[nH]1)N1CCCC(n2cc(-c3nc(-c4ccccc4)no3)nn2)C1 (stereo not drawn) returned KDM5B inh 17.8µM.
CC(C)C[C@@H]1N[C@H](C(=O)N2CCC(O)(c3ccccc3)CC2)Cc2cn(C)c3cccc1c23 was read as KDM5B inh inactive.
`COCCN(Cc1cnn(-c2ccccc2C)c1)CC1CC1` gave KDM5B inh inactive.
For CCCNC(=O)N(C1CCOCC1)C1CCN(C(=O)Cc2ccccc2F)CC1 the results were KDM5B inh inactive.
`c1cnn(-c2ccc(-c3nc(C4CCOC4)no3)cc2)c1` (stereo not drawn) gave KDM5B inh 31.6µM.
Screening Cc1nnc(NC(=O)CSc2nnc(C3CC3)n2C(C)C)s1 returned KDM5B inh inactive.
`CC(=O)c1c(Cl)nc2ccccc2c1-c1ccccc1` gave KDM5B inh inactive.
For COc1ccc(Nc2cnc3ccc(-c4cccc(CO)c4)nn23)cc1 the results were KDM5B inh inactive.
Screening Cc1ccc(-n2c(C3CCN(C(=O)c4ccc(F)c(F)c4)CC3)n[nH]c2=O)cc1 returned KDM5B inh inactive.
CC(C)C[C@@H]1N[C@H](C(=O)N2CCC(NC(=O)c3ccccc3)CC2)Cc2c[nH]c3cccc1c23 was read as KDM5B inh inactive.
Screening Cc1cn2nc(C(=O)Nc3ccc4c(c3)OCCO4)cc2c(N2CCCC2)n1 returned KDM5B inh 25.1µM.
For O=C(CC1CCCCC1)NCc1nnc2c(-c3nc(C4CC4)no3)cccn12 the results were KDM5B inh 15.8µM.
Screening O=c1c2ccccc2ncn1Cc1ncc(-c2ccc(Cl)cc2)o1 returned KDM5B inh inactive.
Screening O=C(CN1CCOCC1)NCc1ccc(F)cc1 returned KDM5B inh inactive.
`COc1ccc(NC(=O)CCc2nnc3ccc(NCc4ccccc4Cl)nn23)cc1` gave KDM5B inh inactive.
Screening Cc1ccc(OCCNC(=O)c2cc(C3CC3)nc3ccccc23)cc1 returned KDM5B inh inactive.
Screening O=S1(=O)NC2(CCCN(Cc3ccc(F)cc3)C2)COc2ccccc21 (stereo not drawn) returned KDM5B inh inactive.
O=C(N/N=C/C1CC=CCC1)C1CC1c1ccccc1 (stereo not drawn) was read as KDM5B inh inactive.
For Cc1nsc(NC(=O)NCc2cccc(Cl)c2Cl)n1 the results were KDM5B inh inactive.
Screening COc1ccc2[nH]c(C(=O)NC3CCc4nn(C)c(=O)n4CC3)cc2c1 (stereo not drawn) returned KDM5B inh inactive.
Screening O=C(COc1ccccc1)N1CCc2c(n(Cc3cccnc3)n(-c3ccccc3)c2=O)C1 returned KDM5B inh inactive.
Cc1nnc(CN2CCOc3c(O)cc(-c4ccccc4C)cc3C2)s1 was read as KDM5B inh inactive.
For Cc1c(NCc2nc(-c3cccs3)no2)cccc1-n1cnnn1 the results were KDM5B inh inactive.
`Nn1nc(-c2ccccc2)nc1-c1ccccc1` gave KDM5B inh inactive.
`O=C1Nc2ccc(-c3ccc4c(c3)OCO4)cc2C(=O)N2CC[C@H](NC(=O)N3CCOCC3)[C@@H]12` gave KDM5B inh inactive.
For O=C(N[C@@H]1CCC[C@@H]1C(=O)NCc1ccc(OC(F)(F)F)cc1)c1ccncc1 the results were KDM5B inh inactive.
`Cc1cc(C(=O)NCC(=O)Nc2c(C)cccc2C)c2ccccc2n1` gave KDM5B inh inactive.
Cc1ccc2[nH]c(CSc3nnc(C)s3)cc(=O)c2c1 was read as KDM5B inh inactive.
For c1cncc(-c2ccnc(NCCc3noc(C4CCCC4)n3)n2)c1 the results were KDM5B inh 31.6µM.
Cc1cc(N2CCOCC2)nc2ccc(NC(=O)NC(C)C)cc12 was read as KDM5B inh inactive.
For O=C(c1ccccc1)N1CCC(N2CCNC2=O)CC1 the results were KDM5B inh inactive.
Screening Cn1cc(C(=O)C(=O)N2CCCCC2)c2ccccc21 returned KDM5B inh inactive.
`Cc1ccccc1-c1nccc2c(=O)cc(N3CCOCC3)oc12` gave KDM5B inh 35.5µM.
`CCn1ncc(CN2CCCC23CCN(c2ccc(C(F)(F)F)cn2)CC3)c1C` gave KDM5B inh 28µM.
